This is a sample that favours compounds with a hit; in the whole collection about 13% have one here.
Lassa entry inh = blocks Lassa virus binding to or entry into cells; Potency, µM (series often up to 37.9 µM), for the others: top-dose activity change, negative = inhibition, hits mostly inhibitors; AID 540256; 1.2% of 300,000 active; Lassa virus pseudotype entry inhibition, cell reporter; calls by dose curve; tested in HEK293 cells; also: potency is read from the fitted curve at half-maximal effect; % is scaled to controls: 0 for no effect and ±100 for the full control effect; nearly all actives have a fitted effect of over 50% in size
Marburg entry inh = inhibitors of Marburg virus binding or cell entry; Marburg virus pseudotyped entry inhibition, cell reporter; Potency, µM (titrated, usually from 37.8 µM), for the others: at the top dose activity change, negative = inhibition, actives largely listed as inhibitors; 1.8% of 300,000 active; AID 540276; calls by dose curve; tested in HEK293 cells; also: potency is read from the fitted curve at half-maximal effect; % is scaled to controls: 0 for no effect and ±100 for the full control effect
Shiga inhibitor = inhibitors of Shiga toxin in Vero cells; Vero cells, Shiga toxin protein synthesis inhibition reporter; inhibition, % at 38.7 µM; 9.2% of 290,000 active; AID 2315; in the data active = inhibition mostly above about 28%, no sharp cut-off; inactive = mostly below about 43%; also: 0% is about no effect
CHX counter = affects cycloheximide protein synthesis inhibition readout, counter-screen | cell reporter, cycloheximide protein synthesis inhibition counterscreen | 12% of 300,000 active | max response, %; in the data active = max response mostly above about 13%, no sharp cut-off; inactive = mostly below about 14%; also: read at 38.3 µM for the half of the compounds with a filed dose; 0% is about no effect
HCV inh = inhibitors of hepatitis C virus infection; Potency, µM (series often up to 41.8 µM), inactives show at the top dose activity change, negative = inhibition, actives largely listed as inhibitors; Huh7.5.1 HCVcc-Cre infection, luciferase reporter, 44 h; AID 651820; 3.4% of 340,000 active; active = well fitted inhibition curve with a large enough effect; inconclusive = small, poorly fitted or top-dose-only effect, or another doubt; inactive = no such curve, though single readings can be large or run the other way; also: potency is read from the fitted curve at half-maximal effect; % is scaled to controls: 0 for no effect and ±100 for the full control effect
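Antiviral activity was scored by luciferase reporter output from cells infected with HCVcc-Cre (~0.5 moi) in presence of compound, 44 h infection period, cells seeded 1,000/well 4 h prior.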
FMDV antiviral = blocks foot and mouth disease virus; Potency, µM (doses to about 57.9 µM), for inactives: at the top dose activity change, negative = inhibition, hits mostly inhibitors; 1.2% of 410,000 active; FMDV antiviral cell-based qHTS; AID 1159524; calls by dose curve; tested in HEK293T cells; also: read-out not given here; potency is read from the fitted curve at half-maximal effect; % is scaled to controls: 0 for no effect and ±100 for the full control effect; nearly all actives have a fitted effect of over 45% in size
Active calls of the source: *; ? = inconclusive; . = not tested or not shown; + = active, no number; [ ] = remark or other dose.

SMILES | Lassa entry inh | Marburg entry inh | Shiga inhibitor | CHX counter | HCV inh | FMDV antiviral
Cc1cc(=O)oc2cc(OCC(=O)N/N=C/c3cc([N+](=O)[O-])ccc3O)ccc12 | -4.4% | 15.6% | -7.8 | -3.0 | 3.6% | 4.9%
CCn1c2ccccc2c2cc(/C=N/n3cn[nH]c3=S)ccc21 | 4.6% | 10.3µM* | -8.4 | 0.8 | 11.2µM* | -2.6%
CC(C)c1ccc(OCC(=O)NC2=NCCS2)cc1 | ? | 24.8% | 98.2* | 68.9* | 2.8% | 55.2%
COc1cccc(-c2cc(=O)c3cc(NC(=O)c4ccc(N(C)C)cc4)ccc3[nH]2)c1 | 0.92µM* | ? | -13.1 | -8.3 | -3.9% | -19.9%
Cc1ccc(NC(=O)c2cc(=O)c3ccccc3o2)cc1S(=O)(=O)N1CCCCC1 | -23.2% | -21.3%[46.1 µM] | -2.0 | 4.2 | ? | 25.1µM*
CC1CCN(C(=O)CSc2nc3ccccc3s2)CC1 | 21.1% | -5.7% | 45.4 | 33.6* | ? | 39.4%
CN(Cc1ccco1)C(=O)c1cc(NC(=O)C2CCC2)c2c(c1)nc(-c1ccncc1)n2C | . | . | . | . | . | 0.8%
CCCCn1nc(NC(=O)COC)c2cc3cc(OC)ccc3nc21 | . | . | 3.0 | -0.8 | -15.7% | 7.1%
C=CCNC(=S)NN=C1CCCCCCC1 | 1.1%[46.1 µM] | 20.0%[46.1 µM] | 37.8 | 9.6 | 4.1% | 12.2%
COc1cc(C(=O)Nc2nc3ccc(C)cc3s2)ccc1OCc1c(C)noc1C | -6.1% | -3.2% | 76.1* | 61.5* | ? | ?
O=C(Nc1cccc(F)c1)c1ccccc1 | 9.2% | 0.0% | 79.3* | 37.5* | 7.4% | 34.5%
Cc1cc(-c2ccccc2)n(-c2cc(N/N=C/c3ccccc3O)ncn2)n1 | 4.47µM* | 8.91µM* | -18.0 | -3.3 | ? | ?
Cc1cnccc1NC(=O)c1cccs1 | 2.7% | -1.1% | -5.1 | -1.6 | -26.4% | -11.6%
Fc1ccc(CCNC(=S)Nc2ccc(F)cc2)cc1 | -5.5% | 5.2% | 47.0* | 36.0* | -8.1% | 41.8%
CC(NS(=O)(=O)c1ccccc1)C1COc2ccccc2O1 (centres undefined) | -11.0% | -3.8% | 1.7 | 31.2* | 8.0% | -16.6%
CCn1c(SCC(=O)N2CCC(C(N)=O)(N3CCCCC3)CC2)nnc1-c1ccccc1 | 2.5% | 6.7% | 13.7 | 7.9 | -12.3% | -26.9%
CCOC(=O)c1c(NC(=O)CN2CCCCC2)sc2c1CCC(C=O)=C2Cl | -12.7% | 15.9% | -10.7 | -3.9 | 2.24µM* | ?
CCCCNC(=O)c1cc(-c2ccc(OC)c(OC)c2)on1 | . | . | 30.9 | 14.2* | -6.5% | 24.4%
Cn1ccnc1SCC(=O)Nc1ccc(Br)cc1C(F)(F)F | -2.2% | ? | 116.7* | 21.7* | 17.0% | 15.2%
CC(=O)Nc1cc2c(cc1C(=O)c1ccc(C)cc1)OCCO2 | 0.8% | -12.5% | -14.2 | -0.6 | -11.1% | -14.0%
Cc1cc(C)c(NC(=O)CCN2C(=O)c3ccccc3Sc3ncccc32)c(C)c1 | 27.1%[46.1 µM] | . | . | . | . | -13.0%
O=C(C1CCCN(S(=O)(=O)c2cccc3nsnc23)C1)N1CCc2ccccc21 (centres undefined) | -2.3% | -17.4% | -4.8 | -1.6 | ? | 25.1µM*
Cc1sc2nc(CSc3ccccc3)nc(N3CCOCC3)c2c1C | 3.4% | ? | -3.9 | -3.1 | ? | ?
Cc1[nH]c2ccccc2c1C(c1ccccn1)N1CCCC1 (centres undefined) | -1.2% | -15.2%[46.1 µM] | 2.4 | 7.8 | -8.6% | -8.3%
Cc1cccc2c1[nH]c1nc(N/N=C\c3ccco3)nnc12 | . | 1.2% | -10.9 | 15.0 | 21.9% | .
SMILES | Lassa entry inh | Marburg entry inh | Shiga inhibitor | CHX counter | HCV inh | FMDV antiviral
C=CCn1c(SCC(=O)Nc2sccc2C(N)=O)nc2sc(CC)cc2c1=O | ? | 12.6µM* | 2.0 | 5.5 | 11.2µM* | 25.1µM*
CCOc1ccc(CNC(=O)c2ccc(NC(=O)N3CCCCc4ccccc43)cc2)cc1OC | -12.9%[46.1 µM] | . | . | . | . | -14.3%
Nc1[nH]n2c(=O)cc(-c3ccccc3)nc2c1N=Nc1ccc2c(c1)OCO2 | . | . | 21.6 | 0.8 | . | .
CCOC(=O)c1cc(-c2cccs2)[nH]n1 | 17.9% | -1.4%[46.1 µM] | 60.2* | 22.1* | 2.1% | 50.0%
O=C(c1cc2ccccc2[nH]1)N1CCOCC1 | 3.9% | 16.6% | + | 19.2* | 2.9% | 24.0%
Cc1cccn2c(=O)c3cc(C(=O)NCc4cccnc4)c(=N)n(CCCO)c3nc12 | 2.7%[46.1 µM] | -1.7%[46.1 µM] | . | . | . | -10.6%
C/C(Cn1nnc([N+](=O)[O-])n1)=N\NC(=O)c1ccncc1 | ? | ? | 12.7 | -1.3 | -1.5% | -20.7%
COc1ccc2c(c1)c1ncn(Cc3ccc(F)cc3)c(=O)c1n2C | ? | -14.3% | 16.9 | -2.5 | ? | -11.1%
Cc1cc(C(=O)NCc2ccccc2F)cs1 | 0.7% | -7.4% | 33.8 | 16.1* | 4.1% | 43.2%
CC(C)C(=O)NC(=S)Nc1sc2c(c1C(N)=O)CCCC2 | 0.6% | ? | 36.1* | 24.7* | -3.5% | 37.1%
Cc1nn(-c2ccccc2)c2[nH]c(=O)c(CNCC3CCCO3)cc12 (centres undefined) | 1.2% | -4.8%[46.1 µM] | 25.1 | 2.0 | -14.5% | -6.9%
COc1ccc(Cn2c(CCC(=O)Nc3cccc(Cl)c3)nc3cccnc32)cc1 | 7.8%[46.1 µM] | 3.5%[46.1 µM] | . | . | . | -22.2%
O=C(c1ccncc1)N1CCN(S(=O)(=O)c2cccc(F)c2)CC1 | 4.0% | 18.0% | -18.6 | -2.9 | . | -17.0%
O=C(/C=C/c1ccc([N+](=O)[O-])cc1)/C=C/c1ccco1 | . | . | 73.1* | 37.5* | . | .
Cc1ccc(CN2C(=O)N/C(=C\c3ccc(N4CCOCC4)cc3)C2=O)cc1 | 0.0461µM* | 8.2% | -7.4 | -2.8 | 12.6% | -13.0%
COc1ccccc1C(=O)COC(=O)c1cccc(-n2cnnn2)c1 | . | . | . | . | 0.2% | 10.6%
CCC(=O)c1ccc(O)c(OC)c1 | . | . | -7.6 | -1.2 | 23.2% | -10.8%
CCC(=O)NNc1ncnc2c1cnn2-c1ccccc1 | 18.2% | 5.5%[46.1 µM] | 20.9 | 12.2 | 10.8% | 18.9%
N#Cc1nc(Cc2ccccc2)oc1N1CCC(Cc2ccccc2)CC1 | 7.08µM* | -17.9% | 29.3 | -4.8 | -29.5% | -5.1%
CSc1c(SCc2ccccc2)cnn(-c2ccccc2)c1=O | 5.17µM* | 28.4% | -12.0 | 2.4 | -14.2% | -16.9%
Cc1cc(C)cc(NC(=O)Nc2cccs2)c1 | . | ? | . | . | . | 45.7%
O=C(/C=C/c1ccc([N+](=O)[O-])cc1)Nc1ncc([N+](=O)[O-])s1 | ? | 5.8µM* | 95.2* | 33.5* | 11.2µM* | -72.3%
Clc1ccc(-n2c(Cc3ccccc3)nnc2SCc2nc(-c3cccs3)no2)cc1 | ? | -28.4%[46.1 µM] | . | . | . | -18.5%
COc1ccc(NC(=O)Cn2cc(C(=O)c3cccs3)c3ccccc32)cc1 | 1.2%[46.1 µM] | . | . | . | . | 8.0%
O=C(COc1ccc(F)cc1Br)NCc1nnc2ccccn12 | 3.3% | 21.1% | . | . | 41.9% | 8.0%
CN(C)C1NC(=O)c2cc(-c3ccccc3)sc2N1 (centres undefined) | 9.7% | ? | 30.6 | 16.7* | ? | 23.3%

Source: PubChem
